Experimental findings from PubChem BioAssay AID2718 (Broad Institute, 2010) are described below.

Screen size: about 320,000 compounds; about 480 (0.15%) were called active. Not shown: some 1% with an inconclusive outcome. For the sample, actives were picked, then their nearest neighbours and some compounds at random. A number with no mark means an inactive call. No stated cut-off is given here; in the data, active means inhibition above about 26% (passing the limit was not always enough); inconclusive means no clear call, values can overlap the other calls.

The target of the assay is Histone deacetylase 3 (Homo sapiens) (UniProt O15379). Put plainly: inhibition of human HDAC3 enzyme activity – biochemical, fluorescence, cell-free homogeneous, primary screen (AID 2718). Particulars: recombinant HDAC3, fluorogenic peptide/trypsin coupled, at 8.3 µM, hits give high values.
Histone deacetylase 3 (Homo sapiens), sequence (O15379 whole entry, looked up): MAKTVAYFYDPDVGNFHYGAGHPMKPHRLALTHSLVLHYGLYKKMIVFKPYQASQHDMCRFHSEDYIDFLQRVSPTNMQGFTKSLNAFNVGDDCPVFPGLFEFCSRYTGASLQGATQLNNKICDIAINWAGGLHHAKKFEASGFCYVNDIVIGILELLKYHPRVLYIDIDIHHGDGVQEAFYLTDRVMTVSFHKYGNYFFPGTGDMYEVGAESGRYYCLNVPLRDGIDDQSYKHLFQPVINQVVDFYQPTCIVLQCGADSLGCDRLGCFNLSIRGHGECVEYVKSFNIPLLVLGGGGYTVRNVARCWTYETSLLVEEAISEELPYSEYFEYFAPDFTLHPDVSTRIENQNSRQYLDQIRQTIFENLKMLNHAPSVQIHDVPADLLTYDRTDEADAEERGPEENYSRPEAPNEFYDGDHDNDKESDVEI
As for `COc1ccc(CC(NC(C)=O)C(=O)N2CCN(C(=O)Nc3cccc(Cl)c3)CC2)cc1OC` (configuration not stated), the inhibition is 1.26%. Turning to `CN(C)C(=O)c1cccn(Cc2cccc(C(F)(F)F)c2)c1=O`, the inhibition was 0.89%. `Cc1ccc(-c2nn(-c3ccccc3)cc2/C=C2\SC(=S)N(CCCCCC(=O)O)C2=O)o1`: the inhibition is 31.7% (active).

For the compound `CCCCCCC(=O)N(O)C1CC(=O)N(c2ccccc2)C1=O` (configuration not stated), the inhibition was 78.3% (active). `O=C(CCNC(=O)c1ccccc1)NN=Cc1ccc(Br)o1`: the inhibition is 4.25%.

For the compound `CNC(=O)NC(=O)C(OC(=O)c1cccc(S(=O)(=O)N2CCCCC2)c1)c1ccccc1` (configuration not stated), the inhibition was 30.1% (active). For `CSc1cccc(NC(=S)N(C(C)C)C(C)c2ccccn2)c1` (configuration not stated) the value was -0.0363%; for `CCOC(=O)C1(Cc2cccc(OC)c2)CCN(Cc2csc(C(C)=O)c2)CC1`, 0.985%; for `CC(=O)c1cccc(OCC(=O)OCC(=O)Nc2cc(S(=O)(=O)N3CCCCC3)ccc2C)c1`, 0.557%.

For `CCN(CC)CCN(C(=O)c1cccc([N+](=O)[O-])c1)c1nc2ccc(OC)cc2s1`, the inhibition was -1.73%.

As for `Cc1ccc(NC(=O)Cc2nc(COC(=O)C(C)NS(=O)(=O)c3ccc(C)cc3)cs2)cc1` (configuration not stated), the inhibition was 1.23%. `O=C(Cn1cnc2c(OCc3ccccc3)ncnc21)NCCCn1ccnc1`: the inhibition was -4.2%.

With `CCCN(CC1CC1)C(=O)COC(=O)c1ccc(C)cc1O`, the inhibition was -5.26%. Take `Cc1nc2ccc(NC(=O)c3cccc(S(=O)(=O)N4CCOCC4)c3)cc2s1`: the inhibition was -5.18%.

Turning to `Cc1nc(CC(=O)NNS(=O)(=O)c2ccc(F)c(Cl)c2)cs1`, the inhibition was -5.91%. In the case of `COc1cc(C2CC(=O)N3CN(Cc4ccccc4)CSC3=C2C#N)ccc1OCc1ccccc1` (configuration not stated), the inhibition is 33.1% (active). Regarding `C=C(C)COc1ccc(-c2ncncc2-c2ccc(OC)cc2)c(O)c1`, the inhibition is 4.53%. For `Cc1ccc(NC(=O)C2CC2)cc1S(=O)(=O)N1CCOCC1` the value was 1.59%; for `Nn1c(SCC(=O)Nc2ccc3c(c2)CCC3)nnc1C1CC1`, 1.79%; for `COc1ccc(-c2n[nH]c(C)c2-c2ccccc2OC)c(O)c1`, -1.09%.

With `CCN(CC)CCCNC(=S)N(CCO)Cc1cc2cc3c(cc2[nH]c1=O)OCO3`, the inhibition is 3.65%. As for `O=C(Nc1ccccc1)O/N=C1/CCCc2occc21`, the inhibition was -0.26%. Take `c1ccc2c(CCN3CCNC[C@H]3Cc3cccc4ccccc34)cccc2c1`: the inhibition was 4.64%. Consider `O=C1N(c2ccccc2)C(=Nc2ccccc2)SC12CC2`, for which the inhibition was 1.18%. In the case of `C=CC[C@@H](CC(=O)N[C@H](CO)Cc1ccccc1)C(=O)N[C@H](C)COC(=O)[C@@H](CC=C)Cc1ccc(F)cc1`, the inhibition was 19.7%. For `O=C(C1=C[C@H](c2ccc(C(F)(F)F)cc2)C[C@H](OCc2ccc(CO)cc2)O1)N1CCN(Cc2ccccc2)CC1` the value was 33.5% (active); for `O=C(COC(=O)c1ccco1)Nc1ccc(Cl)cn1`, 0.924%.

With `S=c1[nH]nc2c3c4c(sc3ncn12)CCCC4`, the inhibition is 42.4% (active). As for `Cc1cc(NC(=O)CSc2nnc(-c3ccco3)n2N)no1`, the inhibition is 2.85%. For `C=CC[C@H](CC(=O)OC(C)(C)C)C(=O)OC[C@H]1CCCN1C(=O)[C@H](CC=C)CC(=O)N(CCO)Cc1ccccc1` the value was 1.66%; for `Nc1ccc(N=Nc2ccccc2Cl)c(N)n1`, 14.3%. For the compound `Cc1ccc(NC(=O)CN(C)C(=O)c2ccc(Cl)c(S(=O)(=O)NCc3ccco3)c2)cc1`, the inhibition was 1.2%.

As for `C=CCC[C@H](Cc1ccc(F)cc1)C(=O)OC[C@H](C)NC(=O)[C@H](CC=C)CC(=O)N(CCO)Cc1ccccc1`, the inhibition is 30.2% (active).

With `COc1cc(Cl)c(C)cc1NC(=O)CSc1nnc(CN2CCCC2)o1`, the inhibition was -2.25%. `CCOc1ccc(-n2c(N)c(C(=O)NCC3CCCO3)sc2=S)cc1` (configuration not stated): the inhibition was 3.4%. As for `Cc1c(CCO)c(=O)[nH]n1C(=O)c1c(F)cccc1F`, the inhibition is -6.64%.

In the case of `COc1ccc(C(=O)n2nc(C)c(Br)c2C)cc1OC`, the inhibition is 38.4% (active). Consider `CC1CN(C(=O)c2ccc([N+](=O)[O-])s2)CC(C)O1` (configuration not stated), for which the inhibition is -3.39%. Take `CN(C(=O)c1ccccc1)c1nccnc1C#N`: the inhibition was 2.83%. Take `COc1cc(OC)c(NC(=O)C2CCCN2C(=O)OCc2ccccc2)cc1Cl` (configuration not stated): the inhibition is 2.9%.

In the case of `O=C(NCc1ccccc1)C1=C[C@@H](c2ccc(C(F)(F)F)cc2)C[C@@H](OCc2ccc(CO)cc2)O1`, the inhibition was 21.1%. Take `COCCCNC(=S)N(CCN(C)C)Cc1cc2cc3c(cc2[nH]c1=O)OCCO3`: the inhibition was 54.7% (active). For `C=CC[C@@H](CC(=O)NCCO)C(=O)N[C@H](C)COC(=O)[C@@H](CC=C)CC(=O)OC(C)(C)C` the value was -0.677%; for `CCCc1cc(=O)[nH]c(SCC(=O)Nc2ccc(S(=O)(=O)N3CCCC3)cc2)n1`, 4.11%. `O=C(Nc1nnc(-c2ccccc2)o1)c1cccc(S(=O)(=O)N2CCOCC2)c1`: the inhibition is -1.1%. `C[C@H](CO)N1C[C@H](C)[C@@H](CN(C)C(=O)Nc2ccc3c(c2)OCO3)Oc2c(cccc2N(C)C)C1=O`: the inhibition is -8.66%. For `C=CCC[C@@H](Cc1ccc(F)cc1)C(=O)OC[C@@H](C)NC(=O)[C@H](CC=C)CC(=O)N(CCO)Cc1ccccc1` the value was 2.58%.

As a reminder, the inhibition is the relative decrease from the control value, in per cent.
